Reference: PubChem BioAssay (NCI)
Compounds without any hit were thinned out: in the full panel of roughly 83,000, 20% have a hit.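 Percent growth is the endpoint: 0 to 100 indicates growth inhibition (40 means 60% inhibition), 0 means no net growth, and negative values indicate cell death.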 The source made the active and inactive calls. How the source made its calls: active means growth percent below 10; inactive means the rest.

Experiments:
Test in all cases: NCI-60 one-dose screen, 48 h (100 = growth as untreated, 0 = no growth, -100 = all killed)
Details in all cases: 10 µM unless noted
[1] = tested on: NCI-H23 lung
[2] = tested on: NCI-H226 lung
[3] = tested on: NCI-H322M lung
[4] = tested on: HOP-62 NSCLC
[5] = tested on: NCI-H460 lung
[6] = tested on: HOP-92 NSCLC
[7] = tested on: NCI-H522 lung
[8] = tested on: A549/ATCC NSCLC
[9] = tested on: 786-0 renal
[10] = tested on: COLO 205 colon
[11] = tested on: DU-145 prostate
[12] = tested on: K-562 leukemia
[13] = tested on: MALME-3M melanoma
[14] = tested on: MDA-MB-231 breast
[15] = tested on: RXF 393 renal
[16] = tested on: SF-268 CNS
[17] = tested on: SF-295 CNS
[18] = tested on: SF-539 CNS
[19] = tested on: UACC-257 melanoma
[20] = tested on: M14 melanoma

Measured: growth

CC1(C)CC[C@]2(C(=O)O)CC[C@]3(C)C(=CC[C@@H]4[C@@]5(C)C[C@@H](Cc6cn([C@@H]7O[C@H](CO)[C@@H](O)[C@H](O)[C@H]7O)nn6)[C@H](O)C(C)(C)[C@@H]5CC[C@]43C)[C@@H]2C1
inactive: [1] 104% | [2] 98.3% | [3] 97.4% | [4] 89.2% | [5] 106% | [6] 102% | [7] 106% | [8] 85% | [9] 95.8% | [10] 113% | [11] 112% | [12] 90% | [13] 112% | [14] 97.2% | [15] 106% | [16] 103% | [17] 99.3% | [18] 101% | [19] 88.8% | [20] 97.5%

O=C1c2cc3c(cc2-c2c1c1ccc(Cl)cc1c(=O)n2C[C@H](O)CO)OCO3
active: [1] -11.4% | [2] -77.7% | [3] -14.3% | [4] -19.8% | [5] -12.1% | [6] -11% | [7] -12.7% | [8] -18.6% | [9] -42.2% | [10] -28.1% | [11] 3.78% | [13] -26.7% | [15] -66.6% | [16] 4.7% | [17] -14.8% | [18] -33.1% | [19] -36% | [20] -14.2%
inactive: [12] 10.4% | [14] 19.5%

C/C(=N\O)C(=O)NCCCCCC(=O)Nc1ccccc1
inactive: [1] 99.2% | [2] 110% | [3] 103% | [4] 102% | [5] 111% | [6] 94.4% | [7] 91.1% | [8] 97% | [9] 94.4% | [10] 108% | [11] 114% | [12] 99.7% | [13] 98.9% | [14] 100% | [15] 121% | [16] 100% | [17] 101% | [18] 107% | [19] 98.6% | [20] 107%

C=NNc1ccccc1
inactive: [1] 86.5% | [2] 87.5% | [3] 85.7% | [4] 101% | [5] 102% | [6] 78.1% | [7] 73.7% | [8] 84.3% | [9] 103% | [10] 100% | [11] 100% | [12] 75.8% | [13] 126% | [14] 66.8% | [15] 105% | [16] 92.3% | [17] 100% | [18] 101% | [19] 98.3% | [20] 95.3%

Clc1nn2c(Cn3cnc4c(NCc5ccccc5)ncnc43)nnc2c2ccccc12
active: [6] 5.22%
inactive: [1] 53.6% | [2] 42.5% | [3] 21% | [4] 37.9% | [5] 34% | [7] 43.7% | [8] 40% | [9] 40% | [10] 35.1% | [11] 36.7% | [12] 42.7% | [13] 27.8% | [14] 26.6% | [15] 39% | [16] 41.9% | [17] 63.2% | [18] 50.7% | [19] 39.1% | [20] 19.7%

O=C(O)CCCc1cnc2c3sccc3nc(SCc3c(Cl)cccc3Cl)n12
inactive: [1] 62.2% | [2] 83.1% | [3] 55.3% | [4] 33.9% | [5] 22.2% | [6] 58.7% | [8] 59.5% | [9] 38.5% | [10] 28.3% | [11] 59.3% | [12] 20.7% | [13] 59.2% | [14] 69.6% | [15] 54.6% | [16] 50.3% | [17] 27.2% | [18] 41% | [19] 53% | [20] 33%
active: [7] -12.5%

COc1cc(C2Cc3ncccc3-c3[nH]c(=O)c4cccnc4c32)cc(OC)c1OC (stereo not given)
inactive: [1] 35.3% | [2] 62.8% | [3] 55.5% | [4] 21.7% | [6] 67.5% | [8] 20.4% | [9] 33% | [11] 23% | [12] 16.3% | [13] 77.6% | [14] 31% | [16] 44.1% | [19] 56.9% | [20] 10.3%
active: [5] 9.39% | [7] -31% | [10] -20% | [15] 8.5% | [17] 1.73% | [18] -18.8%

CC(=O)Nc1c(Cl)cc(Cl)c2c1Cc1cc([N+](=O)[O-])ccc1-2
inactive: [1] 94.6% | [2] 113% | [3] 99% | [4] 90.5% | [5] 86.6% | [6] 100% | [7] 91.9% | [8] 82.4% | [9] 75.7% | [10] 93.4% | [11] 104% | [12] 90.2% | [13] 107% | [14] 83.6% | [15] 85.3% | [16] 95.5% | [17] 113% | [18] 61.1% | [19] 107% | [20] 100%

CN(C)c1ccc(/C=C2/C=C(c3ccccc3)OC2=O)cc1
inactive: [1] 95.4% | [2] 105% | [3] 96.9% | [4] 96.3% | [5] 103% | [6] 98.2% | [7] 55.7% | [8] 96.4% | [9] 100% | [10] 99.3% | [11] 101% | [12] 46.9% | [13] 96.2% | [14] 109% | [15] 89.5% | [16] 101% | [17] 79.4% | [18] 102% | [19] 89.2% | [20] 86.1%

CC[C@H](C)[C@H](NC(=O)[C@H](CCCNC(=N)N)NC(=O)[C@H](Cc1c[nH]c2ccccc12)NC(=O)[C@@H](NC(=O)[C@H](CCCCN)NC(=O)[C@H](CCCCN)NC(=O)[C@@H](NC(=O)[C@@H](NC(=O)[C@@H](NC(=O)[C@H](CCCCN)NC(=O)[C@H](Cc1ccccc1)NC(=O)[C@H](CCCCN)NC(=O)[C@H](CCCCN)NC(=O)[C@H](Cc1ccccc1)NC(=O)[C@@H](NC(=O)[C@@H](N)CCCCN)[C@@H](C)CC)[C@@H](C)O)[C@@H](C)CC)[C@@H](C)CC)C(C)C)C(=O)N[C@@H](Cc1ccccc1)C(=O)NCC(=O)N[C@@H](CCCNC(=N)N)C(=O)N[C@@H](Cc1ccccc1)C(N)=O
inactive: [7] 14.1% | [19] 47.3%
active: [1] -37.9% | [2] 1.83% | [3] -50.5% | [4] -41.7% | [5] -5.53% | [6] -20.3% | [8] -40.6% | [9] -31.3% | [10] -55.3% | [11] -64.4% | [12] 4.14% | [13] -64.4% | [14] -70.6% | [15] -2.96% | [16] -23.2% | [17] -34.1% | [18] -69.8% | [20] -18.4%

N=c1sc(Cc2cc(Cl)ccc2Cl)cn1CC(=O)c1ccccc1
inactive: [1] 68.4% | [2] 66.3% | [3] 56.4% | [4] 74.6% | [5] 20.3% | [6] 51.2% | [7] 39.8% | [8] 30% | [9] 78.4% | [10] 72.1% | [11] 68.7% | [12] 17% | [13] 44.6% | [14] 54.9% | [15] 77.1% | [16] 58.9% | [17] 57.3% | [18] 64.1% | [19] 60.3% | [20] 21.1%

CCCCCCCCn1ccc2cc(NC(=O)Cn3cc(CN4CCC(C)CC4)nn3)ccc21
inactive: [1] 79.4% | [2] 69.9% | [3] 28.6% | [4] 72.4% | [6] 21.8% | [7] 18.7% | [8] 21.1% | [11] 42.3% | [15] 24.8% | [16] 32.8% | [18] 11.5%
active: [5] -70.2% | [9] 0.91% | [10] -74.4% | [12] -25.6% | [13] -70.5% | [14] 9.71% | [17] -74.3% | [19] -35.8% | [20] -65.2%

C/C(=C(/c1ccc(Cl)cc1)c1ccc(OCCCN(C)C)cc1)c1ccc(Cl)cc1
inactive: [1] 91.2% | [2] 108% | [3] 85.9% | [4] 115% | [5] 72.7% | [6] 74.4% | [7] 99.7% | [8] 68.1% | [9] 86.8% | [10] 48.9% | [11] 95.5% | [12] 16.9% | [13] 96.4% | [14] 99.2% | [15] 77.6% | [16] 88.5% | [17] 110% | [18] 99% | [19] 103% | [20] 91.5%
